In PubChem BioAssay (NCATS):
“And” between values parts separate entries of the source, which are not always exact repeats. Equal entries are not always repeated. Records with an inconclusive call do not appear. The source made the active and inactive calls. Calls come from the whole dose curve; as a rule, active = well fitted curve in the direction sought with a large enough effect; inconclusive = small, poorly fitted or top-dose-only effect, or another doubt; inactive = no such curve, though single readings can be large; an effect the other way counts as inactive or inconclusive.

Experiments:
[1] = Viability qHTS for spleen associated tyrosine kinase inhibitor (SYKi) naive MV4-11 cells (AID 1963823); settings: MV4-11 AML viability, CellTiter-Glo luminescence, 72 h; series mostly up to 45 µM; note: nearly all actives have a fitted effect of over 40% in size
Method in brief: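 SYK inhibitor-naive MV4-11 cells, 500 per well, exposed to compounds for 72 hr at 37 C, 5% CO2. Viability read as CellTiter-Glo luminescence after 10 min at room temperature.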

[2] = Viability qHTS for spleen associated tyrosine kinase inhibitor (SYKi) drug resistant MV4-11 cells (AID 1963824); settings: SYKi-resistant MV4-11 viability, CellTiter-Glo, 72 h; series mostly up to 45 µM; note: nearly all actives have a fitted effect of over 35% in size
Method in brief: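 CellTiter-Glo luminescence, read 10 min after reagent addition, reports viability after a 72 hr compound exposure. Cells are an MV4-11 line made resistant to SYK inhibition, seeded at 500 per well onto compound-containing plates.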

[3] = Cellular viability qHTS for adrenocortical cancer (ACC) cell line NCI-H295R (AID 1963990); settings: CellTiter-Glo ATP luminescence, 48 h; series mostly up to 46.1 µM; note: nearly all actives have a fitted effect of over 60% in size
Method in brief: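 Compound titrations (up to 46 uM final) are applied to NCI-H295R cultures for 48 h at 37C. Viable cell number is estimated by CellTiter-Glo signal, normalised to DMSO and doxorubicin controls.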
Potency is the fitted concentration of half-maximal effect.

Row | Compound | Potency [1] | Potency [2] | Potency [3]
1 | C=C1C(=O)O[C@@H]2[C@H]3O[C@]3(C)CC/C=C(\C)CC[C@@H]12 | 2.35 µM (active) | 1.86 µM (active) | 10 µM (active)
2 | CCCS(=O)(=O)c1nc(NC2CC2)cc(-c2ccc3c(ccn3C3CC(C)(C)NC(C)(C)C3)c2)n1 | 1.75 µM (active) | 1.11 µM (active) | 2.18 µM (active)
3 | C=CC(=O)N1CC[C@@H](Oc2nc(Nc3ccc(N4CCC(N5CCN(C)CC5)CC4)cc3)c(C(N)=O)nc2CC)C1 | 0.0323 µM (active) | 0.091 µM (active) | 7.15 µM (active)
4 | CN1CCCN(C(c2ccccc2)c2ccc(Cl)cc2)CC1 (stereo not given) | 21.1 µM (active) | 16.8 µM (active) | 23.1 µM (active)
5 | C#Cc1ccc(-c2ccccc2F)cc1 | inactive | inactive | inactive
6 | CCC(=O)N1CCOc2c(cc(-c3cc(OC)cc(OC)c3)cc2C(=O)N[C@H]2CCCN(C)C2)C1 | 16.6 µM (active) | 9.34 µM (active) | inactive
7 | Cn1ncc2cc(-c3cnc(N)c(Cl)c3N3CCC4(CCNC4=O)CC3)ccc21 | 2.31 µM (active) and 1.48 µM (active) | 2.59 µM (active) and 2.95 µM (active) | inactive
8 | Cn1cc(-c2ccc(-c3cncc(Cl)c3N3CCC4(CCNC4=O)CC3)cc2)cn1 | 5.25 µM (active) | 1.48 µM (active) | inactive
9 | Cc1c(F)ccc(C(=O)Nc2cc([N+](=O)[O-])ccc2N2CCN(C)CC2)c1Cl | 1.32 µM (active) | 2.91 µM (active) | inactive
10 | CCCCCCCCCCCC[N+](C)(C)Cc1ccccc1 | 6.68 µM (active) | 9.44 µM (active) | 29.1 µM (active)
